Assay outcomes from PubChem.
CYP2C9 act = activators of human CYP2C9; 96,000 tested, 1.4% active; AID 1024; activation factor at 5 µM; recombinant CYP2C9, luciferin-H conversion, luminescence; hits give high values; factor 1 = untreated enzyme, 0 = blocked; P11712;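 active = activation factor of 2 or more for CYP2C9 at a 5 µM dose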
CYP2C19 inhib = inhibitors of human CYP2C19. P33261. CYP2C19 Supersomes, luciferin-H EGE luminescence, 30 min. inhibition, % at 5 µM. 96,000 tested, 21% active;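 active = CYP2C19 inhibition above a set limit at 5 µM in the primary screen, cut at about 50% in these data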
Target sequence (P33261 whole entry, looked up): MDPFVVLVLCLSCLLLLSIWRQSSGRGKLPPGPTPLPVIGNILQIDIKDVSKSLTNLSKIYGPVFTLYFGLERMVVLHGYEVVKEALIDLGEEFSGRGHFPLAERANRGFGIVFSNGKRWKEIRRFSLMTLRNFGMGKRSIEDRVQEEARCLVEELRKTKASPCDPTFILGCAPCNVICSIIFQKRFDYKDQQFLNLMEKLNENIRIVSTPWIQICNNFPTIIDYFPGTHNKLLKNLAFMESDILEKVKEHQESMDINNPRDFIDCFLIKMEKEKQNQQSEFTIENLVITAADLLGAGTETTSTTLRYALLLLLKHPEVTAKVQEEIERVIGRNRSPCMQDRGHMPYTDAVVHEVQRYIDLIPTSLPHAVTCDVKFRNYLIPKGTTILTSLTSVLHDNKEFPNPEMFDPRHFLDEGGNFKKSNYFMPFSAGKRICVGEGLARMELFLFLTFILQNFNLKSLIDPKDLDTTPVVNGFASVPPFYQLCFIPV
sEH inh = inhibitors of human soluble epoxide hydrolase. P34913. recombinant human sEH enzymatic activity assay. inhibition, % at 2 µM. 91,000 tested, 0.34% active. AID 707; in the data active = inhibition above about 80%
CYP2C9 inhib = blocks human cytochrome P450 2C9 | 96,000 tested, 20% active | inhibition, % at 5 µM | CYP2C9 Supersomes, luciferin-H conversion, luminescence | P11712;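 active = blocking of liver enzyme CYP2C9 beyond about 50% at 5 µM, limit read from the data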
CYP2C19 act = increases human CYP2C19 enzyme activity | P33261 | activation factor at 5 µM | recombinant CYP2C19, luciferin-H EGE luminescence; hits give high values; 0 = fully inhibited enzyme, 1 = untreated enzyme | 96,000 tested, under 10 active | AID 1025;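 active = activation factor of at least 2 at 5 µM in the primary screen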
sEH activator = activators of human soluble epoxide hydrolase | 91,000 tested, 0.04% active | activation, % at 2 µM | purified human sEH enzymatic activity, activator screen | P34913; in the data active = activation above about 37%
A number is an active result. Most compounds without a hit are left out; they make up all but 27% or so of the library.

`O=C(OC(C(=O)NC1CCCCC1)c1ccccc1)c1ccco1` (centres undefined) gave sEH inh inactive and sEH activator inactive.
Screening CCOC(=O)c1nnn(-c2nonc2N)c1C returned CYP2C9 act inactive, CYP2C19 inhib inactive, sEH inh inactive, CYP2C9 inhib inactive, CYP2C19 act inactive and sEH activator inactive.
Screening COc1cc(C)c(Br)cc1S(=O)(=O)N1CCOCC1 returned sEH inh inactive and sEH activator inactive.
`CC(C)(C)C(=O)NC(=S)Nc1ccccc1C(=O)Nc1ccccc1` gave CYP2C9 act inactive, CYP2C19 inhib inactive, sEH inh inactive, CYP2C9 inhib inactive, CYP2C19 act inactive and sEH activator inactive.
Screening COc1cccc(C(=O)N(C)c2nnc(-c3ccncc3)s2)c1 returned CYP2C9 act inactive, CYP2C19 inhib 100, sEH inh inactive, CYP2C9 inhib 89, CYP2C19 act inactive and sEH activator inactive.
O=C(Nc1ccc2c(c1)CCC2)c1ccc(Br)o1 was read as CYP2C9 act inactive, CYP2C19 inhib 75.5, sEH inh inactive, CYP2C9 inhib inactive, CYP2C19 act inactive and sEH activator inactive.
For Cc1ccc(C(=O)CSc2n[nH]c(C)n2)cc1 the results were CYP2C9 act inactive, CYP2C19 inhib 52, sEH inh inactive, CYP2C9 inhib inactive, CYP2C19 act inactive and sEH activator inactive.
Screening COC(=O)c1cccc(NC(=O)CSc2nc3cccnc3n2C)c1 returned CYP2C9 act inactive, CYP2C19 inhib 68, CYP2C9 inhib 59 and CYP2C19 act inactive.
For CCc1ccc(C(=O)CSC2=C(C#N)C(c3ccco3)C(C(C)=O)=C(C)N2)cc1 (centres undefined) the results were CYP2C9 act inactive, CYP2C19 inhib inactive, CYP2C9 inhib 75.8 and CYP2C19 act inactive.
Screening CCOC(=O)Cc1cc(=O)n2[nH]c(-c3ccccc3)cc2n1 returned sEH inh inactive and sEH activator inactive.
`COC(=O)C1C(=O)C=C(N2CCOCC2)CC1(C)C` (centres undefined) gave CYP2C9 act inactive, CYP2C19 inhib inactive, CYP2C9 inhib inactive and CYP2C19 act inactive.
For CC(O)(CS(=O)(=O)Cc1ccccc1Cl)C(=O)Nc1cccc(C(F)(F)F)c1 (centres undefined) the results were CYP2C9 act inactive, CYP2C19 inhib 54.3, sEH inh inactive, CYP2C9 inhib inactive, CYP2C19 act inactive and sEH activator inactive.
`O=C(NC1CC1)c1ccc(CSCc2cccc(F)c2)o1` gave CYP2C9 act inactive, CYP2C19 inhib inactive, sEH inh inactive, CYP2C9 inhib inactive, CYP2C19 act inactive and sEH activator inactive.
`COc1ccccc1NC(=O)C1=C(C)NC(SCC(=O)c2ccc(C)cc2)=C(C#N)C1c1ccco1` (centres undefined) gave CYP2C9 act inactive, CYP2C19 inhib 84.2, sEH inh inactive, CYP2C9 inhib 89.9, CYP2C19 act inactive and sEH activator inactive.
For COc1ccc(-c2cnc(SCC(=O)Nc3nc(C(C)(C)C)cs3)n2Cc2ccco2)cc1 the results were sEH inh inactive and sEH activator inactive.
Screening COc1ccc(C2CC(c3ccccc3)n3nnnc3N2)cc1 (centres undefined) returned CYP2C9 act inactive, CYP2C19 inhib 98.4, sEH inh inactive, CYP2C9 inhib 87.3, CYP2C19 act inactive and sEH activator inactive.
CC(C)C(=O)NC(=S)NCC(=O)c1ccccc1 was read as CYP2C9 act inactive, CYP2C19 inhib inactive, sEH inh inactive, CYP2C9 inhib inactive, CYP2C19 act inactive and sEH activator inactive.
For C=CCN1C(=O)C(Cc2ccc(OC)cc2)S/C1=N/N=C/c1ccco1 (centres undefined) the results were CYP2C9 act inactive, CYP2C19 inhib 78, sEH inh inactive, CYP2C9 inhib inactive, CYP2C19 act inactive and sEH activator inactive.
Screening CCOc1ccccc1OCCCCCc1c(C)n[nH]c1C returned CYP2C9 act inactive, CYP2C19 inhib 77, CYP2C9 inhib inactive and CYP2C19 act inactive.
Cc1c(C#N)c2ncn(Cc3ccccc3)c(=O)c2n1-c1ccccc1 was read as CYP2C9 act inactive, CYP2C19 inhib inactive, sEH inh inactive, CYP2C9 inhib 63.0, CYP2C19 act inactive and sEH activator inactive.
CC1=Nc2ccccc2/C1=C\c1nc(-c2ccc(F)cc2)oc1O was read as CYP2C9 act inactive, CYP2C19 inhib inactive, sEH inh inactive, CYP2C9 inhib inactive, CYP2C19 act inactive and sEH activator inactive.
For COc1cccc(OCCn2c(C)c(/C=N/n3cnnc3)c3ccccc32)c1 the results were CYP2C9 act inactive, CYP2C19 inhib 56.0, sEH inh inactive, CYP2C9 inhib inactive, CYP2C19 act inactive and sEH activator inactive.
For COc1ccc(-n2cnnc2SCC(=O)c2ccc(S(=O)(=O)N3CCOCC3)cc2)cc1 the results were CYP2C9 act inactive, CYP2C19 inhib inactive, CYP2C9 inhib inactive and CYP2C19 act inactive.
Screening O=C(NC1CCCC1)C(c1ccncc1)N(CC1CCCO1)C(=O)Cn1nnc(-c2cccs2)n1 (centres undefined) returned CYP2C9 act inactive, CYP2C19 inhib 77.8, sEH inh inactive, CYP2C9 inhib 95.4, CYP2C19 act inactive and sEH activator inactive.
`Cc1ccc(SCCCn2cncn2)cc1` gave CYP2C9 act inactive, CYP2C19 inhib 84, sEH inh inactive, CYP2C9 inhib inactive, CYP2C19 act inactive and sEH activator inactive.
Screening OCc1nc2ccccc2n1CCCOc1ccc(Br)cc1 returned CYP2C9 act inactive, CYP2C19 inhib inactive, sEH inh inactive, CYP2C9 inhib inactive, CYP2C19 act inactive and sEH activator inactive.
Screening O=S(Cc1ccc(Cl)cc1)CC(O)COc1ccc(Cl)cc1 (centres undefined) returned CYP2C9 act inactive, CYP2C19 inhib inactive, sEH inh inactive, CYP2C9 inhib inactive, CYP2C19 act inactive and sEH activator inactive.
Screening Cc1cc(C)n(C(=O)c2ccc(S(=O)(=O)N3CCOCC3)cc2)n1 returned CYP2C9 act inactive, CYP2C19 inhib inactive, sEH inh inactive, CYP2C9 inhib 53, CYP2C19 act inactive and sEH activator inactive.
COc1ccc(-c2cc(C(=O)OC3CCOC3=O)c3ccccc3n2)cc1 (centres undefined) was read as CYP2C9 act inactive, CYP2C19 inhib inactive, sEH inh inactive, CYP2C9 inhib 96.2, CYP2C19 act inactive and sEH activator inactive.
For Clc1ccccc1OCc1nn2c(-c3ccncc3)nnc2s1 the results were CYP2C9 act inactive, CYP2C19 inhib 100, sEH inh inactive, CYP2C9 inhib 80, CYP2C19 act inactive and sEH activator inactive.
`O=C(Nc1cccnc1)C1(c2ccccc2)CCCC1` gave CYP2C9 act inactive, CYP2C19 inhib 52, sEH inh inactive, CYP2C9 inhib inactive, CYP2C19 act inactive and sEH activator inactive.
For COc1ccccc1NC(=O)C1=C(C)NC(=O)NC1c1ccc(C)cc1 (centres undefined) the results were CYP2C9 act inactive, CYP2C19 inhib inactive, CYP2C9 inhib inactive and CYP2C19 act inactive.
